Assay outcomes deposited in PubChem BioAssay by NMMLSC.
The list is not random: actives were taken first. Their share in the collection is about 0.78%.
RGS16-Gao: modulators of RGS16 binding to Galphao, primary screen, biochemical, human proteins, multiplexed bead flow cytometry. Regulator of G-protein signaling 16 (Homo sapiens) + Guanine nucleotide-binding protein …. bead-based flow cytometry RGS16-Galphao binding, fluorescence; actives lie on both sides. binding response (% of control), % at 10 µM. hit rate 0.38% among 220,000;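 further: Galphao activated by GDP with aluminum fluoride before binding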
Target sequence (O15492 whole entry, looked up): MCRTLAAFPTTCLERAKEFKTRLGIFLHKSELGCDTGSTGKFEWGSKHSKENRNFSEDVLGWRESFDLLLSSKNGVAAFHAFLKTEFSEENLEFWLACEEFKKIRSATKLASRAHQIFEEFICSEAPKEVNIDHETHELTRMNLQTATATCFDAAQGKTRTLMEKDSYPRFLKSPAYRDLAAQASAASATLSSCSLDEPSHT
Target sequence (P09471 whole entry, looked up): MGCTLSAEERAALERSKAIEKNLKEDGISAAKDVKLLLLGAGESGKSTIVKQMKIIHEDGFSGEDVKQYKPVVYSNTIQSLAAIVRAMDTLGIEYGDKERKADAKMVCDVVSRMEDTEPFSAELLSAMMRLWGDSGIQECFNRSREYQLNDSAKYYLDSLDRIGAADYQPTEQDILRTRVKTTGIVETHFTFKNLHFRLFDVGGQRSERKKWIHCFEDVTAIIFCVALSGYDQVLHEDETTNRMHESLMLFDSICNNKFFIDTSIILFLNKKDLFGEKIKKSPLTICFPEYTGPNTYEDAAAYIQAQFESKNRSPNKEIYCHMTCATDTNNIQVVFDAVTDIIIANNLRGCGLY
RGS4-Gao reg: modulators of RGS4 binding to Galphao, primary screen, biochemical, multiplexed bead flow cytometry; Guanine nucleotide-binding protein G(o) subunit alpha (Homo sapiens), P09471; actives lie on both sides; binding response (% of control), % at 10 µM; hit rate 0.33% among 220,000; in the data active means binding response below about 49% or above about 150%; inactive means in between;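 further: fluorescent Galphao activated with aluminum fluoride binding bead-coupled RGS4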
Target sequence (P09471 whole entry, looked up): as above
RGS8-Gao: RGS8-Galphao binding modulators, primary screen, biochemical, multiplexed bead flow cytometry | actives lie on both sides | response (percent of control binding), % at 10 µM | hit rate 0.34% among 220,000 | AID 1423, 2008; in the data active means response below about 60% or above about 140%; inactive means in between;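 further: Galphao activated as the GDP aluminium fluoride complex binding bead-coupled RGS8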
RGS7-Gao reg: RGS7-Galphao binding modulators, primary screen, biochemical, multiplexed bead flow cytometry | Guanine nucleotide-binding protein G(o) subunit alpha (Homo sapiens), P09471 | actives lie on both sides | binding response (% of control), % at 10 µM | hit rate 0.35% among 220,000; in the data active means binding response below about 49% or above about 150%; inconclusive means no clear call, values can overlap the other calls; inactive means in between;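 further: fluorescent Galphao held in activated GDP-AlF4 state binding bead-coupled RGS7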
RGS4-Gao HTS: modulators of RGS–Galpha-o binding, primary screen, biochemical, multiplexed beads, flow cytometry, RGS4/7/8/16/19 | shares compounds with RGS16-Gao | multiplexed bead flow cytometry | RGS4–Galpha-o binding response, % at 10 µM | hit rate 99% among 1,600 | AID 1504, 2009;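 further: fluorescently labeled Galpha-o bound to GDP with aluminium fluoride binding biotinylated RGS beads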
Avidin counter: disruption of biotin probe capture by avidin, counter-screen for RGS protein interaction modulators, biochemical, flow cytometry, bead-based; shares compounds with RGS16-Gao; streptavidin beads, fluorescein-biotin binding; inhibition, % at 10 µM; 1,700 tested, under 10 active; AID 1783, 2009;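 active means inhibition above 50%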;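 further: median green fluorescence of gated singlet beads compared with DMSO control wells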
RGS8-Gao confirm: RGS8-Galphao binding modulators, confirmation, biochemical, multiplexed bead flow cytometry, single concentration; bead-based flow cytometry RGS8-Galphao binding, fluorescence; actives lie on both sides; binding response (% of control), % at 10 µM; hit rate 3% among 1,700; AID 1836, 2009; shares compounds with RGS16-Gao; in the data active means binding response below about 72% or above about 130%; inactive means in between;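 further: Galphao activated as GDP AlF4 complex before binding bead RGS8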
RGS7-Gao confirm: RGS7-Galphao binding modulators, confirmation, biochemical, multiplexed bead flow cytometry, single concentration; bead-based flow cytometry RGS7-Galphao binding; actives lie on both sides; hit rate 7.8% among 1,700; AID 1837, 2009; shares compounds with RGS16-Gao; response (percent of control binding), % at 10 µM; in the data active means response below about 75% or above about 130%; inactive means in between;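 further: fluorescent Galphao activated with GDP and aluminum fluoride binding bead-coupled RGS7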
RGS16-Gao single: modulators of RGS16-Galphao protein binding, confirmation, biochemical, single concentration, multiplexed bead flow cytometry. hit rate 4% among 1,700. bead-based flow cytometry; actives lie on both sides. response (% of control binding), % at 10 µM. shares compounds with RGS16-Gao; in the data active means response below about 74% or above about 130%; inactive means in between;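 further: Galphao activated as the GDP aluminium fluoride complex binding bead-coupled RGS16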
RGS4-Gao confirm: modulators of RGS4-Galphao protein binding, confirmation, biochemical, single concentration, multiplexed bead flow cytometry; shares compounds with RGS16-Gao; actives lie on both sides; binding response (% of control), % at 10 µM; hit rate 4% among 1,700; AID 1840, 2009; in the data active means binding response below about 74% or above about 130%; inactive means in between
RGS19-Gao single: regulators of RGS19-Galphao binding, confirmation, biochemical, single point, multiplexed bead flow cytometry. shares compounds with RGS16-Gao. bead-based flow cytometry RGS19-Galphao binding; actives lie on both sides. response (percent of control binding), % at 10 µM. hit rate 5% among 1,700; in the data active means response below about 50% or above about 160%; inactive means in between
Hits are given with their value; – = inactive; ? = inconclusive; · = not tested or not shown; [ ] = another dose, or the depositor's remark. Unless noted, how the calls were made is not given here.

SMILES	RGS16-Gao	RGS4-Gao reg	RGS8-Gao	RGS7-Gao reg	Avidin counter	RGS8-Gao confirm	RGS7-Gao confirm	RGS16-Gao single	RGS4-Gao confirm	RGS19-Gao single	others
Cc1cc(N)nc(C)c1C#N	–	–	–	–	·	·	·	·	·	·
N=C1S/C(=C\c2cccc3ccccc23)C(=O)N1c1ccc(F)cc1	–	–	–	–	·	·	·	·	·	·
O=C(CSCc1ccccc1)Nc1ccc(S(=O)(=O)N2CCOCC2)cc1	–	–	–	–	·	·	·	·	·	·
CCOc1ccc(S(=O)(=O)N/N=C(\C)C2CCCCC2)cc1	14	–	–	–	–	–	–	–	–	–	RGS4-Gao HTS=101
S=c1[nH]c(-c2ccccc2)cn1/N=C/c1cccc2ccccc12	–	–	–	–	·	·	·	·	·	·
COc1ccc(CNC(=O)CSCc2cccc(Cl)c2)cc1	–	–	–	–	·	·	·	·	·	·
CCOC(=O)c1[nH]c2cc(OC)c(OC)cc2c1NC(=O)c1ccc2c(c1)OCO2	–	–	–	–	·	·	·	·	·	·
CCOC(=O)c1oc2cccc(OCC(O)CNC(C)C)c2c1C (stereo not drawn)	231[activator]	204[activator]	–	184[activator]	–	–	–	–	–	–
Cn1c(C(C#N)C(=O)c2ccco2)nc2ccccc21 (stereo not drawn)	–	–	–	–	·	·	·	·	·	·
Cc1ccccc1-n1sc2cc(F)ccc2c1=O	4.8	–	37	–	·	·	·	·	·	·	RGS4-Gao HTS=90
CC(C(=O)NC1=NCCS1)N1C(=O)c2ccccc2C1=O (stereo not drawn)	–	–	–	–	·	·	·	·	·	·
COc1ccc(OCCN(C)Cc2ccccc2)cc1	–	–	–	–	·	·	·	·	·	·
Cc1cccc(NC(=O)c2ccccc2-c2ccccc2)c1	–	–	–	?	·	·	·	·	·	·
O=C(CSc1nc2ccccc2n1CCc1ccccc1)NC1CC1	–	–	–	–	·	·	·	·	·	·
COc1ccc(OCCOC(=O)c2cccc(-n3cnnn3)c2)cc1	4.0	15	29	17	–	–	–	–	–	–
CCCc1nc(SCC(=O)Nc2nnc(SCC)s2)c2c(=O)n(C)c(=O)n(C)c2n1	–	–	59	44	·	·	·	·	·	·	RGS4-Gao HTS=54
Cc1cc(C)cc(Nc2cnn(C34CC5CC(CC(CC(=O)O)(C5)C3)C4)c(=O)c2Cl)c1	·	–	·	·	–	–	–	–	–	–
CC(C)CC(=O)Nc1cccc(C(C)O)c1 (stereo not drawn)	–	–	–	203[activator]	–	–	–	–	–	–	RGS4-Gao HTS=115
CC1CCC(NC(=O)C2(C)CCC(=O)N2Cc2cccnc2)CC1 (stereo not drawn)	–	–	–	–	·	·	·	·	·	·
COCCCn1c(-c2ccc(Cl)cc2)n[nH]c1=S	·	·	·	·	–	–	–	–	–	–
COCCn1nnnc1C(C(C)C)N1CCC(Cc2ccccc2)CC1 (stereo not drawn)	–	155[activator]	–	–	–	–	–	–	–	–
CC(C)(C)c1nc(NCCN2CCOCC2)c2nnn(Cc3ccccc3Cl)c2n1	–	–	153[activator]	–	–	–	70	–	–	–	RGS4-Gao HTS=129
CCN(CC)S(=O)(=O)c1cccc(-c2nnc(SCCOc3ccccc3C)o2)c1	210.7[activator]	177.4[activator]	·	152.5[activator]	–	–	–	–	–	–
CS(=O)(=O)c1nc2ccccc2n1Cc1ccccc1	·	·	·	·	–	–	–	–	–	–
Cc1cc(C)n(C(=O)CCCCCCCC(=O)n2nc(C)cc2C)n1	–	–	–	–	·	·	·	·	·	·
SMILES	RGS16-Gao	RGS4-Gao reg	RGS8-Gao	RGS7-Gao reg	Avidin counter	RGS8-Gao confirm	RGS7-Gao confirm	RGS16-Gao single	RGS4-Gao confirm	RGS19-Gao single	others
CCOC(=O)Cc1csc(NC(=O)CSc2nnc(-c3ccc(C)cc3)o2)n1	–	–	–	–	·	·	·	·	·	·
CC1CC(=O)N(CC(=O)Nc2ccc3c(c2)OCO3)c2ccccc2S1 (stereo not drawn)	–	–	–	–	·	·	·	·	·	·
CN(C)c1ccc(/C=N/NC(=O)CN(c2ccccc2Cl)S(C)(=O)=O)cc1Br	–	–	–	–	·	·	·	·	·	·
Cc1cc(-n2c(=O)c(C#N)cc3c(=O)n4ccccc4nc32)no1	-3.0	–	–	–	·	·	·	·	·	·	RGS4-Gao HTS=89
Nc1nc(SCC(=O)Nc2cc(C(F)(F)F)ccc2N2CCOCC2)n[nH]1	16	29	18	24	–	–	–	–	–	–
CCOc1ccc(NC(=O)N(C2CCCC2)C2CCN(C(C)=O)CC2)cc1	–	–	–	–	·	·	·	·	·	·
O=c1oc2ccccc2c(N2CCCCC2)c1[N+](=O)[O-]	–	–	–	–	·	·	·	·	·	·
O=C(CC1SC2=NCCN2C1=O)Nc1ccccc1 (stereo not drawn)	–	–	–	–	·	·	·	·	·	·
CCNC(=O)C(Sc1ccccc1)c1ccccc1 (stereo not drawn)	252[activator]	–	–	–	–	–	–	–	–	–	RGS4-Gao HTS=106
CC(=O)N1CCN(C(=S)c2ccc([N+](=O)[O-])cc2)CC1	–	–	–	–	·	·	·	·	·	·
Cc1ccc(C(=O)COC(=O)CCC(=O)Nc2ccccc2Cl)cc1[N+](=O)[O-]	–	–	–	–	·	·	·	·	·	·
Cc1nnc(SCC(=O)NC(=O)NCc2ccco2)s1	–	–	–	?	·	·	·	·	·	·
COc1ccccc1OCc1ccc(C(=O)OCC2CCCO2)o1 (stereo not drawn)	–	–	–	–	·	·	·	·	·	·
Cc1nccn1S(=O)(=O)c1ccc(Br)cc1Br	–	–	–	168[activator]	·	·	·	·	·	·	RGS4-Gao HTS=145
COc1ccccc1NC(=O)C(=O)N/N=C/c1cccs1	–	–	–	–	·	·	·	·	·	·
Cn1nc(Oc2nc(N3CCOCC3)nc(N3CCOCC3)n2)ccc1=O	–	-23	12	-4.9	–	–	–	–	–	–
